Assay results taken from PubChem BioAssay AID1508600 (Functional Genomics Laboratory (NCATS/FGL), 2020).
The campaign covered roughly 53,000 sequences. About 3,700 (7%) were called active.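 Rule for the calls: active = gene knockdowns whose robust z-score for IL-1 alpha signal is at least 2 or at most -2, so actives lie on both sides; inactive = the rest.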 The full list was thinned out, with actives kept by preference.

experiment: Components of the Cytosolic LPS Sensing Pathway: Gene Identification via Genome-wide siRNA Screen; settings: RAW264.7 macrophages, IL-1a HTRF, actives lie on both sides, screened at 100 nM (by protocol), cells primed 5 h with Pam3CSK4 first;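 note: robust z of the log signal after scaling to non-targeting control siRNA wells of the plate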
Outline: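 RAW264.7; siRNA 100 nM final, RNAiMAX, 48h 37 degrees C; Pam3CSK4 5 h; LipidA + TransIT-TKO 24 h; IL-1a HTRF; CellTiter-Glo viability; robust z vs negative-control median.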

z-score, active:
GGAACACCAUCAAUAAACUTT against Tjap1 -2.09, CCUUGAGCAAAUCACACAUTT against Stk32b 3.94, CGAAUACUUGAUGUCCAUGTT against Harbi1 -2.16, CCCAUCAAAAGAAUCCACATT against Snrnp70 -2.51, GCUCGGUUAAGAGCCCAUGTT against Pabpn1l -2.11, CCUACUCAAGAAGCUCAGUTT against Hpse -2.47, GGCGGAAAUCUUGAGCAAATT against Slc28a2 4.39, CCUAGAGGAUUCAGAUCAATT against Pnmal1 2.24, GGAGGGAAUAUGCAAAUAGTT against Ftdc2 2.36, GGAUGCCAGAAGAAUAUUCTT against Pnlip 2.43, GGCUAACCAGAGGAAAAACTT against Rph3a -2.19, GGAGAAAGUCAAGAUCAAATT against Gpr4 2.12, GGAAGAAUAAAGUGCUUUGTT against Chga 2.27

z-score, inactive:
CGACAAGGGUUUUUAUUCUTT against Smcr8 -0.414, GGGAAGUAGCCAUCACACCTT against Ttbk1 0.768, GGCUGAGAACAUCAAAAAATT against Folh1 0.816, GGAAGAAUUCUCAAAGAAUTT against Scyl3 -0.343, GGAUGUAUAGGUUCAGCUGTT against Dph2 0.41, GAGGUCAUUAUACCAUUGGTT against Tuba3b 0.554, GGAAGAGUGACUUGUGCAATT against Slc28a2 0.0125, GGAUGAAGAGCAUAACAGUTT against Sft2d2 -0.95, GGAGAGUAUCUGAAGUUUCTT against Jak2 1.8, GGAGCUAUACUGCUUUUCCTT against Mtmr7 1.61, GCCGUGAUCGACUUGAAUATT against U2af1 0.763, GGAAGUACUCUGAAGAUUCTT against Kdm5b -1.83, CGACAUUUGUGUUAACCAUTT against Gprc5c -0.483, GCUGUGACAGAAGCUUUCGTT against Vars2 -0.201, GGGAAAAAGAGCUUUUAGCTT against Helt -0.552, CCACUAUGCUUCUUGGAAUTT against Serpini2 -0.73, GCCCUCUUGUGAUUAAGCATT against Esr1 -0.959, GGCUUCAAGGACUUUACAATT against Mefv 1.62, GCUAGAUCCAUCCAUAUAGTT against Misp -1.26, GGUCAAGAGUGCAUUCAAATT against Olfr1445 0.266, GGAAGAAAUGGACCAGCUGTT against Hgh1 -0.416, GGUGACACAGGAGAAGAAGTT against Colec10 -0.00926, GGGAUUCAGUAUAAAACACTT against Nup37 -1.25, GGGUGUUGUGUCCUCUCAATT against Gckr 0.0744, AAGGUUUGGAAACUCAUUGTT against Zbtb25 -1.77, GGGAGAAUCGAACUAUAAATT against Raver1 -0.477, GGAUCAACGGAUUUUAGAATT against Gcfc2 1.21, GGCCCAUUCAGAUCAUCCATT against Vmn1r65 -0.197, GGUGGGAUGAUCAUAAGUUTT against Ppnr -0.0428, GGGUCCUAAGACUAUUGAUTT against Eif4g1 0.274, CCAGUACUCGUUUCACUUATT against Mrpl15 0.374, GCUCCUAUGCAAACAUUGCTT against Olfr1390 0.489, CCUGUACUCUAUAUUCUGUTT against Pld2 0.98, GCAGAGGUACGUGUUUGACTT against Gdf5 0.933, GGCUUGGUGUUUUGAUUAGTT against Rogdi 1.6, GGGCAUUGGGAUCCUCAAUTT against Olfr139 -0.734, GGUAUGAGCUGAUCAAGUATT against Slc27a2 1.67, GGAGAAAGAUGUUUACCGATT against Hyal2 -0.533, GGAUCUAGAACAGAAAAUGTT against Stat3 -1.55, CGGCUGCAUUUCAACAAGGTT against Snrpc -1.92, GCGGAUUGUCUUCCUAGACTT against Smg9 -1.14, GGUGUUCCUAUAAAAGUAUTT against Tfb2m 0.597, CCCAUUGAACAGGAUGUUATT against Coq9 -0.292, CCUGAUUAUUCUGAGAAAUTT against Adsl 1, GGCCUGAGUAUAAAGUUAGTT against Wbp2 1.6, CGAGCUAUCCACUUAAUCATT against Irak3 -0.859, CCUGCAAAUGAUACCACCGTT against Olfr734 -0.402, GGAGAAAAAGAGAUAAGGUTT against Ppp2r2b -0.893, GCUACUGACCAUUCUAACUTT against Tmem198b 0.264, GGACAUCCUCUUACAGUGGTT against Zg16 0.333, CGGCCUGGGUCCCGUGGACTT against Hs3st6 -1.18, GCUAACCAGUCAGUUGAUCTT against Mocs1 -0.086, GGAGAAAUUCUUCAAUGAGTT against Syt2 -0.19, GUUCUGAAAAUAGAAUAAUTT against Vmn1r16 0.237, GCUUAUGUUUCUGCCACUCTT against Olfr1136 0.124
